Source: PubChem BioAssay AID1259420 (Broad Institute, 2018)
The whole screen tested about 1,000 compounds, of which about 250 (25%) were called active. Roughly 31% stayed inconclusive and do not appear here. The list is a sample of the results. Entries with a potency or affinity are not part of this list. Unmarked numbers belong to inactive results. The rule behind the calls is not given here. Numbered stars: 1 amine (or outer) side, 2 acyl side, 3 side chain; on linkers, the order of the positions; unused ones are H or OH. Square brackets hold non-standard residues; d marks the D form. Side chains are listed from the residue outwards. Peptide text beside a SMILES is read from it. * marks the point of attachment. Ethylenediamine = C(CN[*:2])N[*:1]; Hyp = O=C(O)[C@@H]1C[C@@H](O)CN1; Phg = N[C@H](C(=O)O)c1ccccc1; CO = O=C([*:1])[*:2]; Bn = c1ccc(C*)cc1

Experiment: compound activity on host-cell Toxoplasma growth – dose response (AID 1259420);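 note: host cells were HeLa; final incubation lasted 72 hours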
Details: Toxoplasma gondii growth in host cells, no IFN-gamma; at 19.5 µM unless noted

SMILES	max activity
O=C(C[C@@H]1CC[C@@H]2[C@H](COC[C@H](O)CN2C(=O)c2cc(Cl)cc(Cl)c2)O1)N1CCc2ccccc2C1	9.95%
C/C=C/c1ccc(C2[C@@H]3CN(Cc4cccc(OC)c4)C[C@H]2N3)cc1 (stereo partly specified)	25.8% [at 1.2 µM]
O=C(Nc1cccc(F)c1)N1CCCCN2[C@@H](CO)[C@@H](c3ccc(C#Cc4cccnc4)cc3)[C@@H]2C1	16.4% [at 0.6 µM]
O=C(Nc1cccc(F)c1)N1CCCCN2[C@H](C1)[C@H](c1ccc(C#Cc3cccnc3)cc1)[C@@H]2CO	-11.5% [at 21 µM]
CC(C)CCN1Cc2c(C(=O)Nc3cccc(F)c3)ncn2-c2ccccc2S1(=O)=O	27% [at 10 µM]
COc1ccccc1NC(=O)N1CC(=O)N2[C@H](C1)[C@@H](c1ccc(C#CC(C)C)cc1)[C@@H]2CO	-5.1% [at 5 µM]
N#Cc1ccc(-c2ccc([C@@H]3[C@H]4CNC[C@@H]3N4Cc3ccc4c(c3)OCO4)cc2)cc1	27.3% [at 10 µM]
O=C(c1ccc2c(c1)OCO2)N1CC[C@@H]2[C@H](CO)Nc3ccc(C#Cc4ccccc4)cc3[C@@H]21	15.9%
OC[C@@H]1Nc2ccc(C#Cc3ccc(F)cc3)cc2[C@@H]2[C@H]1CCN2Cc1ccc2c(c1)OCO2	6.67% [at 1.2 µM]
COCCO[C@H]1CCN(Cc2c(C)noc2C)[C@H]1Cc1ccccc1	-15.1% [at 10 µM]
NCCCC[C@@H]1NC(=O)[C@@H](Cc2c[nH]c3ccccc23)NC(=O)[C@H](c2ccccc2)NC(=O)[C@@H]2C[C@@H](OC(=O)NCCN)CN2C(=O)[C@H](Cc2ccccc2)NC(=O)[C@H](Cc2ccc(OCc3ccccc3)cc2)NC1=O (cyclo([Hyp]([CO-Ethylenediamine])[Phg][dW]KY(Bn)F))	-6.82% [at 1.2 µM]
CCCCC[C@H](CC(=O)NO)C(=O)N[C@H](C(=O)N1CCC[C@H]1CO)C(C)C	-4.64% [at 1.2 µM]
O=C(C[C@H]1CC[C@H]2[C@@H](COC[C@@H](O)CN2Cc2ccc(Oc3ccccc3)cc2)O1)N1CCN(c2ccccc2)CC1	-8.77% [at 10 µM]
Nc1c(-c2nnc(-c3ccccc3)o2)sc2nc(-c3ccccc3)cc(-c3ccccc3)c12	-6.07% [at 0.6 µM]
CCN(CC)CCOC(=O)C(c1ccccc1)C1CCCCC1 (stereo unspecified)	16.1% [at 10 µM]
COc1ccc(Cc2nnc(NC(=O)CC(C)C)s2)cc1	16.7% [at 10 µM]
